Data from PubChem BioAssay AID1159580 (chemical genetic matrix, 2015).
The campaign covered roughly 5,500 compounds. About 2,000 (36%) were called active. Roughly 18% stayed inconclusive and do not appear here. Cut-off read from the data, not from the text of the source: active = normalized growth mostly below about 0.91 (no sharp cut-off); inconclusive = no clear call, values can overlap the other calls; inactive = mostly above about 0.92. The list shows a part of the results.

Assay: chemical genetic growth profiling, strain panel (AID 1159580);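 note: tested at 20 µM; growth read once vehicle control cultures reached saturation at 30 °C; 1 = growth at the plate median or of vehicle wells; lower values mean less growth of the strain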
Settings: S. cerevisiae deletion strains, growth OD

Measured: normalized growth

COC(=O)C1=C(C)NC(C)=C([N+](=O)[O-])C1c1ccccc1C(F)(F)F (stereo not given)
inactive: locus YAL040C, strain CLN3, active compounds read low 0.982 | locus YCL061C, strain MRC1 (second series), active compounds read low 1 | locus YER002W, strain NOP16, active compounds read low 0.991 | locus YGR078C, strain PAC10, active compounds read low 0.94 | locus YNL175C, strain NOP13, active compounds read low 0.976 | locus YNL197C, strain WHI3, active compounds read low 1.04 | locus YNL224C, strain SQS1, active compounds read low 0.987 | locus YNL322C, strain KRE1, active compounds read low 1.01 | locus YOR083W, strain WHI5 (second series), active compounds read low 1 | locus YPL055C, strain LGE1, active compounds read low 1.01
